Test results as given in PubChem BioAssay (Tox21).
Results filed as inconclusive are left out. A call without a number means that no potency is given here. Calls of active or inactive are those of the source. Calls follow the shape of the dose curve; as a rule, active = well fitted curve in the direction sought with a large enough effect in the repeat runs; inconclusive = weak or mixed curves; inactive = no such curve, though single readings can be large; an effect the other way counts as inactive or inconclusive.

What was measured:
[1] = qHTS RealTime-Glo MT Cell Viability Assay in HEK293 cells - 0 hour (AID 1224880); also: top concentration of the series differs between compounds; nearly all actives have a fitted effect of over 45% in size
Procedure, shortened: (§1)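 Cells were seeded together with NanoLuc luciferase and a prosubstrate that viable cells reduce to a luciferase substrate. After a 5 h incubation at 37 C/5% CO2, compounds were added and luminescence was measured repeatedly during 40 h of treatment.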

[2] = A CellTox Green Cytotoxicity Assay to monitor cytotoxicity in HEK293 cells - 32 hour (AID 1224881); also: nearly all actives have a fitted effect of over 40% in size
Procedure, shortened: (§2)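 Nonlytic real-time cytotoxicity: HEK293 + CellTox Green reagent plated, 5 h preincubation, pintool compound addition (23 nL in DMSO), 37 C for 40 h, fluorescence measured at successive time points.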

[3] = A CellTox Green Cytotoxicity Assay to monitor cytotoxicity in HepG2 cells - 0 hour (AID 1224882); also: nearly all actives have a fitted effect of over 35% in size
Procedure, shortened: (§3)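 Read-out is fluorescence of a cyanine dye excluded from live cells that stains DNA of dead HepG2 cells, with signal proportional to cytotoxicity. Plates were read at 0, 8, 16, 24, 32 and 40 h after compound addition.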

[4] = A CellTox Green Cytotoxicity Assay to monitor cytotoxicity in HepG2 cells - 32 hour (AID 1224883); also: nearly all actives have a fitted effect of over 50% in size; also: potency is read from the fitted curve at half-maximal effect
Procedure, shortened: as §3

[5] = qHTS RealTime-Glo MT Cell Viability Assay in HepG2 cells - 16 hour (AID 1224885); also: nearly all actives have a fitted effect of over 50% in size
Procedure, shortened: (§4)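 Cell number in HepG2 cultures estimated from NanoLuc luminescence generated by metabolic reduction of a prosubstrate by living cells. The homogeneous, nonlytic format allowed repeated reads at 0, 8, 16, 24, 32 and 40 h of compound exposure.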

[6] = A CellTox Green Cytotoxicity Assay to monitor cytotoxicity in HEK293 cells - 16 hour (AID 1224888); also: nearly all actives have a fitted effect of over 35% in size
Procedure, shortened: as §2

[7] = qHTS RealTime-Glo MT Cell Viability Assay in HepG2 cells - 0 hour (AID 1224889); also: nearly all actives have a fitted effect of over 50% in size; also: potency is read from the fitted curve at half-maximal effect
Procedure, shortened: as §4

[8] = A CellTox Green Cytotoxicity Assay to monitor cytotoxicity in HEK293 cells - 8 hour (AID 1224884); also: nearly all actives have a fitted effect of over 35% in size
Procedure, shortened: as §2

[9] = qHTS RealTime-Glo MT Cell Viability Assay in HEK293 cells - 24 hour (AID 1224886); also: nearly all actives have a fitted effect of over 50% in size; also: potency is read from the fitted curve at half-maximal effect
Procedure, shortened: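 Homogeneous bioluminescent viability format in HEK293 cells (600 cells/well). Following 5 h at 37 C/5% CO2, 23 nL compound was pintooled; the signal was measured repeatedly during 40 h incubation.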

[10] = qHTS RealTime-Glo MT Cell Viability Assay in HEK293 cells - 8 hour (AID 1224887); also: nearly all actives have a fitted effect of over 50% in size; also: potency is read from the fitted curve at half-maximal effect
Procedure, shortened: as §1

Row | SMILES | outcome [1] | Potency [2] | Potency [3] | Potency [4] | outcome [5] | Potency [6] | Potency [7] | Potency [8] | Potency [9] | Potency [10]
1 | Cc1onc(-c2ccccc2)c1-c1ccc(S(N)(=O)=O)cc1 | inactive | inactive | inactive | inactive | inactive | inactive | inactive |  |  | 
2 | CC(=O)O[C@H](CC(=O)[O-])C[N+](C)(C)C | inactive | inactive | inactive |  | inactive | inactive | inactive | inactive | inactive | inactive
3 | CC(CCO)CCCC(C)(C)O (configuration not stated) | inactive | inactive | inactive | inactive | inactive | inactive | inactive |  |  | inactive
4 | CCN1CCCC1CNC(=O)c1cc(S(N)(=O)=O)ccc1OC (configuration not stated) | inactive | inactive | inactive | inactive | inactive | inactive | inactive |  |  | inactive
5 | CCCCNc1ccccc1 | inactive | inactive | inactive |  | inactive | inactive | inactive | inactive | inactive | inactive
6 | c1ccc(SCCSc2ccccc2)cc1 | inactive | inactive | inactive |  | inactive | inactive | inactive | inactive | inactive | inactive
7 | O=C(O)C1CCC1 | inactive | inactive | inactive |  | inactive | inactive | inactive | inactive | inactive | inactive
8 | Cc1c(F)cc2c(=O)c(C(=O)O)cn3c2c1CCC3C (configuration not stated) | inactive | inactive | inactive |  | inactive | inactive | inactive | inactive | inactive | inactive
9 | COc1ccc(COC=O)cc1 | inactive | inactive | inactive | inactive | inactive | inactive | inactive |  |  | inactive
10 | CC(C)=CCC/C(C)=C/C(=O)O | inactive | inactive | inactive |  | inactive | inactive | inactive | inactive | inactive | inactive
11 | CCC(C)OC(=O)N1CCCCC1CCO (configuration not stated) | inactive | inactive | inactive | inactive | inactive | inactive | inactive |  | inactive | inactive
12 | CC(C)CCCCCCN | inactive | inactive | inactive |  | inactive | inactive | inactive | inactive | inactive | inactive
13 | C=C(C)[C@H]1CC=C(C)CC1 | inactive | inactive | inactive | inactive | inactive | inactive | inactive |  | inactive | inactive
14 | C#CC(C)(O)CC(C)C (configuration not stated) | inactive | inactive | inactive |  | inactive | inactive | inactive | inactive | inactive | inactive
15 | Cc1ccc(Nc2ccc(O)c3c2C(=O)c2ccccc2C3=O)cc1 | inactive | inactive | inactive |  | inactive | inactive | inactive | inactive | inactive | inactive
16 | CC(C)c1cccc(O)c1 | inactive | inactive | inactive |  | inactive | inactive | inactive | inactive | inactive | inactive
17 | COC(=O)c1ccc(C(=O)OC)c(C(=O)OC)c1 | inactive | inactive | inactive |  | inactive | inactive | inactive | inactive | inactive | inactive
18 | CCCCCCCCCCCCCCCCCC(=O)OCCCCCCCCCCCCCC(C)C | inactive | inactive | inactive | inactive | inactive | inactive | inactive |  |  | inactive
19 | CCCCC1CCCCC(=O)O1 (configuration not stated) | inactive | inactive | inactive |  | inactive | inactive | inactive | inactive | inactive | inactive
20 | CCCCCCOC(=O)c1ccccc1O | inactive | inactive | inactive | inactive | inactive | inactive | inactive |  | inactive | inactive
21 | CC(C)COC(=O)C(C)C | inactive | inactive | inactive |  | inactive | inactive | inactive | inactive | inactive | inactive
22 | Cc1ncc(CSSCc2cnc(C)c(O)c2CO)c(CO)c1O | inactive | inactive | inactive | inactive | inactive | inactive | inactive |  | inactive | inactive
23 | O=[N+]([O-])c1ccc(Oc2ccc([N+](=O)[O-])cc2)cc1 | inactive | inactive | inactive | inactive | inactive | inactive | inactive |  |  | 
24 | CC(C)(O)c1ccccc1 | inactive | inactive | inactive |  | inactive | inactive | inactive | inactive | inactive | inactive
25 | CCCCCCCCCCC1CO1 (configuration not stated) | inactive | inactive | inactive |  | inactive | inactive | inactive | inactive | inactive | inactive
26 | C#CC(O)C(CC)CCCC (configuration not stated) | inactive | inactive | inactive | inactive | inactive | inactive | inactive |  |  | inactive
27 | CCCCCCCCC=O | inactive | inactive | inactive |  | inactive | inactive | inactive | inactive | inactive | inactive

Row | SMILES | outcome [1] | Potency [2] | Potency [3] | Potency [4] | outcome [5] | Potency [6] | Potency [7] | Potency [8] | Potency [9] | Potency [10]
28 | CC(=O)N[C@@H](CCC(N)=O)C(=O)O | inactive | inactive | inactive |  | inactive | inactive | inactive | inactive | inactive | inactive
29 | CCCCCCOC(=O)CC(CC(=O)OCCCCCC)(OC(=O)CCC)C(=O)OCCCCCC | inactive | inactive | inactive |  | inactive | inactive | inactive | inactive | inactive | inactive
30 | CCCCCCCCCCCCCCC | inactive | inactive | inactive |  | inactive | inactive | inactive | inactive | inactive | inactive
31 | CCN(CC)S(=O)(=O)c1ccc(C(=O)O)cc1 |  |  | inactive | inactive | inactive |  | inactive |  |  | 
32 | CC(C)(C)C(=O)/C=C/c1ccc(Cl)cc1 |  | inactive | inactive | inactive | inactive | inactive | inactive | inactive | inactive | inactive
33 | CC(C)=CC(=O)O |  | inactive | inactive |  | inactive | inactive | inactive | inactive | inactive | inactive
34 | O=C(O)CCNC(=O)c1ccc(N=Nc2ccc(O)c(C(=O)O)c2)cc1 |  | inactive | inactive | inactive | inactive | inactive | inactive |  | inactive | inactive
35 | CC(C)CCCC(C)NCCC(C)C (configuration not stated) |  | inactive | inactive | inactive | inactive | inactive | inactive | inactive | inactive | inactive
36 | CCCCCCCCN(C)CCCCCCCC |  | inactive | inactive | 22.1 µM (active) | inactive | inactive | inactive |  | inactive | inactive
37 | c1cc(CN2CCCCC2)cc(OCCCNc2nc3ccccc3s2)c1 |  | inactive | inactive |  |  | inactive | inactive | inactive | 9.52 µM (active) | 9.52 µM (active)
38 | OC1OC[C@@H](O)[C@H](O)[C@H]1O (some centres not stated) |  | inactive | inactive | inactive | inactive | inactive | inactive | inactive | inactive | inactive
39 | COc1cc(O)cc(O)c1 |  | inactive | inactive | inactive | inactive | inactive | inactive | inactive |  | inactive
40 | CCCCCC[C@@H](CCC)C(=O)O |  | inactive | inactive | inactive | inactive | inactive | inactive | inactive | inactive | inactive
41 | C=CCSCC1Nc2cc(Cl)c(S(N)(=O)=O)cc2S(=O)(=O)N1 (configuration not stated) |  | inactive | inactive |  | inactive | inactive | inactive |  |  | inactive
42 | O=Cc1ccccc1[N+](=O)[O-] |  | inactive | inactive | inactive | inactive | inactive | inactive | inactive | inactive | inactive
43 | C1=C\CC/C=C\CC/C=C\CC/1 |  | inactive | inactive | inactive | inactive | inactive | inactive | inactive | inactive | inactive
44 | CCCCC=O |  | inactive | inactive | inactive | inactive | inactive | inactive | inactive |  | inactive
45 | CCCC(C)CO (configuration not stated) |  | inactive | inactive | inactive | inactive | inactive | inactive | inactive | inactive | inactive
46 | CC(C)CCCC(C)CCCC(C)CCCCC(C)CCCC(C)CCCC(C)C (configuration not stated) |  | inactive | inactive |  | inactive | inactive | inactive | inactive | inactive | inactive
47 | C/C=C1\C(=O)C[C@H]2[C@@H]3CCC4=CC(=O)CC[C@]4(C)[C@H]3CC[C@]12C |  |  | inactive | inactive | inactive | inactive | 7.61 µM (active) | inactive |  | 
48 | Cn1cnc2c(=O)[nH]c(N)nc21 |  | inactive | inactive |  | inactive | inactive | inactive | inactive |  | inactive
49 | NS(=O)(=O)c1cc(C2(O)NC(=O)c3ccccc32)ccc1Cl (configuration not stated) |  | inactive | inactive | inactive | inactive | inactive | inactive | inactive | inactive | inactive
50 | COC(=O)C1=C(C)NC(C)=C(C(=O)OCC(C)=O)C1c1ccccc1[N+](=O)[O-] (configuration not stated) |  | inactive | inactive |  |  | inactive |  | inactive |  | inactive
51 | Cc1cc(C)c(NC(=O)CN(CC(=O)O)CC(=O)O)c(C)c1Br |  | inactive | inactive | inactive | inactive | inactive | inactive |  | inactive | inactive
52 | O=C1CC2(CCCC2)CC(=O)N1 |  | inactive | inactive | inactive | inactive | inactive | inactive | inactive | inactive | inactive
53 | CNc1ncnc2nc[nH]c12 |  | inactive | inactive | inactive | inactive | inactive | inactive | inactive | inactive | inactive
